TDP1 cell noCPT = qHTS for Inhibitors of human tyrosyl-DNA phosphodiesterase 1 (TDP1): qHTS in cells in absence of CPT; 420,000 tested, 15% active; Potency, µM (titrated, usually from 46.2 µM), hits mostly inhibitors; DT40 Tdp1-/- hTDP1 cells, no CPT, ATP luminescence, 48 h; AID 686978, 2013; also: nearly all actives have a fitted effect of over 55% in size
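Growth of hTDP1-complemented DT40 Tdp1-knockout cells is measured by ATP luminescence after at least 48 hr compound exposure at 37 °C, with DMSO substituting for the 20 nM CPT used in the parallel screen.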
TDP1 inh = qHTS Assay for Inhibitors of Tyrosyl-DNA Phosphodiesterase (TDP1); Tyrosyl-DNA phosphodiesterase 1 (Homo sapiens), Q9NUW8; recombinant TDP1, AlphaScreen DNA substrate cleavage; Potency, µM (series often up to 130 µM), actives largely listed as inhibitors; 350,000 tested, 0.28% active; AID 485290, 2010; also: nearly all actives have a fitted effect of over 40% in size
Target sequence (Q9NUW8 whole entry, looked up): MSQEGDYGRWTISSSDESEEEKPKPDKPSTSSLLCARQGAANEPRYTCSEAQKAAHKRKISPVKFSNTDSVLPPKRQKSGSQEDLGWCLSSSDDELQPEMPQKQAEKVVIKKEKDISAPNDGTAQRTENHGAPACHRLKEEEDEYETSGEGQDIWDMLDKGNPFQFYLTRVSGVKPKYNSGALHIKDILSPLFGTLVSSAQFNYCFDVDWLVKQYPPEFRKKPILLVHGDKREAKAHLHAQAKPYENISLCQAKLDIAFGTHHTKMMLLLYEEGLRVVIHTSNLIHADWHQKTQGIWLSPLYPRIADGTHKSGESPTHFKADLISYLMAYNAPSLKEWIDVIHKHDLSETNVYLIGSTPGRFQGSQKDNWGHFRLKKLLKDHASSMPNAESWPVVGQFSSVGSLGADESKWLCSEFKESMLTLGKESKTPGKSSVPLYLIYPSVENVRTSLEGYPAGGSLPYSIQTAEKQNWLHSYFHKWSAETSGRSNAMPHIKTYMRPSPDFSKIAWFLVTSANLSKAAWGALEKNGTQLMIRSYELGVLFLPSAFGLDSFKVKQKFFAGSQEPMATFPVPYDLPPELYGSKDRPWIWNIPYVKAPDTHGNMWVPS
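Steps: enzyme plus compound, 15 min RT; add biotin/phosphotyrosine-FITC oligonucleotide (15 nM final), react 5 min; add donor/acceptor beads (10 ug/ml final), 10 min; read AlphaScreen. Tdp1 at 1 nM final.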
Gal4-VP16 FLuc = VP16 counterscreen qHTS for inhibitors of ROR gamma transcriptional activity | Potency, µM (series often up to 53.6 µM), actives largely listed as inhibitors | 310,000 tested, 3.5% active | Drosophila S2 Gal4-VP16 UAS-luciferase, luminescence, 20 h;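 also: Gal4-VP16 expression switched on by copper sulfate through the metallothionein promoter; nearly all actives have a fitted effect of over 50% in size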
TDP1 cell CPT = qHTS for Inhibitors of human tyrosyl-DNA phosphodiesterase 1 (TDP1): qHTS in cells in presence of CPT; Potency, µM (series often up to 46.2 µM), actives largely listed as inhibitors; 420,000 tested, 12% active; AID 686979, 2013; chicken DT40 Tdp1-/-;hTDP1 cells + 20 nM CPT, ATP luminescence, 48 h; also: nearly all actives have a fitted effect of over 55% in size
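Chicken DT40 Tdp1-/- cells complemented with human TDP1, 400 cells/well, exposed to compounds plus 20 nM camptothecin for at least 48 h at 37 C; viability read as ATP content by CellTiter-Glo luminescence.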
RORgamma inh = qHTS for inhibitors of ROR gamma transcriptional activity | AID 2551, 2010 | Nuclear receptor ROR-gamma (Mus musculus), P51450 | 310,000 tested, 5.4% active | Potency, µM (doses to about 53.6 µM), most hits filed as inhibitors | Drosophila S2 Gal4-RORgamma UAS-luciferase reporter, 20 h; also: nearly all actives have a fitted effect of over 60% in size
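In this cell-based reporter format, copper sulfate (700 uM final) drives Gal4–ROR gamma fusion expression from a metallothionein promoter in Drosophila Schneider cells; compounds preincubated 1 hr, reporter read after 20 hr at ambient temperature.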
Large screens that a line does not name were inactive. Hits are enriched below; roughly 19% of the tested compounds scored in any of these assays. Calls follow the shape of the dose curve; as a rule, active = well fitted curve in the direction sought with a large enough effect; inconclusive = small, poorly fitted or top-dose-only effect, or another doubt; inactive = no such curve, though single readings can be large; an effect the other way counts as inactive or inconclusive.

CCn1c2ccccc2c2cc(/C=C(/C#N)C(N)=S)ccc21	TDP1 cell noCPT 16µM, TDP1 cell CPT inconclusive (no result: TDP1 inh, Gal4-VP16 FLuc, RORgamma inh)
CCN(CC)C(=O)CSc1nc(-c2ccc(C)cc2)nc2c1COC(C)(C)C2	none
CC1CCCCN1CC(=O)NC(=O)NCc1ccccc1 (stereo not drawn)	none
CC1(C(=O)NCc2ccccc2)Cc2c(-c3ccccc3)ccnc2O1 (stereo not drawn)	TDP1 cell noCPT 4.1µM, TDP1 cell CPT inconclusive (no result: TDP1 inh, Gal4-VP16 FLuc, RORgamma inh)
C[C@H](CO)N1C[C@H](C)[C@@H](CN(C)S(=O)(=O)c2ccc(-c3ccccc3)cc2)OCc2cn(nn2)CCCC1=O	TDP1 cell noCPT inconclusive (no result: TDP1 inh, Gal4-VP16 FLuc, RORgamma inh)
CC1NC(=O)c2ccccc2-n2c1nc1cc(F)ccc1c2=O (stereo not drawn)	none (no result: TDP1 cell noCPT, Gal4-VP16 FLuc, TDP1 cell CPT, RORgamma inh)
CCc1ccc2oc(-c3ccc(OC)cc3)cc(=Nc3cccc(C(=O)O)c3)c2c1	TDP1 cell noCPT inconclusive, Gal4-VP16 FLuc 11µM, TDP1 cell CPT inconclusive, RORgamma inh inconclusive
COc1cccc(C(=O)N2CCC(c3nc4ccccc4s3)CC2)c1	TDP1 cell noCPT inconclusive, TDP1 cell CPT inconclusive (no result: Gal4-VP16 FLuc, RORgamma inh)
OC(CN1CC=C(/C=C/c2ccc(Br)cc2)CC1)c1ccccc1 (stereo not drawn)	TDP1 cell noCPT inconclusive, TDP1 cell CPT inconclusive (no result: TDP1 inh)
O=C(NC1CCCCC1)c1nn2c(C(F)(F)F)cc(-c3ccco3)nc2c1Br	none
CC(C)CC(N)c1csc(Nc2ccc(C(=O)N(C)Cc3ccccc3)cn2)n1 (stereo not drawn)	TDP1 cell noCPT 5.8µM, TDP1 cell CPT 5.17µM (no result: TDP1 inh, Gal4-VP16 FLuc, RORgamma inh)
COc1ccc(Cc2nnc(Nc3ccc(C)cc3)o2)cc1OC	TDP1 cell noCPT 6.5µM, TDP1 cell CPT 8.2µM
O=C(O)C1=CC(c2ccc(Br)cc2)n2ncnc2N1 (stereo not drawn)	none (no result: Gal4-VP16 FLuc, RORgamma inh)
Cc1ccc(OCC(=O)O/N=C(\N)Cc2ccc(Cl)cc2)cc1	TDP1 cell noCPT 4.6µM, TDP1 cell CPT 6.5µM (no result: TDP1 inh)
CCC(Sc1nnc2c(n1)[nH]c1ccccc12)C(=O)Nc1ccccc1OC (stereo not drawn)	TDP1 cell noCPT 21µM, TDP1 cell CPT inconclusive (no result: TDP1 inh, Gal4-VP16 FLuc, RORgamma inh)
Cn1nnnc1SCc1csc(Nc2ccccc2)n1	TDP1 cell noCPT inconclusive, Gal4-VP16 FLuc inconclusive, RORgamma inh inconclusive
CCOC(=O)C1C(=O)NC(SCC(=O)OC)=C(C#N)C1c1ccccc1OCC (stereo not drawn)	none
O=S(=O)(c1cccc(Cl)c1)n1c(/C=C/c2ccccc2Cl)nc2ccccc21	TDP1 cell noCPT 13µM, TDP1 cell CPT 18µM (no result: Gal4-VP16 FLuc, RORgamma inh)
CCN1C(=O)[C@H]2[C@@H]3[C@H](O)C=CC(=O)[C@H]3CC[C@H]2C1=O	none (no result: TDP1 cell noCPT, TDP1 cell CPT)
CN(C(=O)c1cccc(NC(=O)Cc2ccc(NC(=O)C3CCN(C(=O)CCc4ccccc4)CC3)cc2)c1)C1CCCCC1	TDP1 cell noCPT 15µM, TDP1 cell CPT 21µM (no result: TDP1 inh, Gal4-VP16 FLuc, RORgamma inh)
O=C(COc1cccc(Cl)c1)Nc1cc(S(=O)(=O)N2CCOCC2)ccc1N1CCOCC1	TDP1 cell noCPT 18µM, TDP1 cell CPT inconclusive
CCC(C)C(=O)C(=O)N1CCC(n2nccc2NC(=O)CCOc2ccccc2)CC1 (stereo not drawn)	TDP1 cell noCPT inconclusive (no result: TDP1 inh, Gal4-VP16 FLuc, RORgamma inh)
CN(C(=O)COC(=O)c1c2c(nc3ccccc13)/C(=C/c1cccc([N+](=O)[O-])c1)CCC2)C1CCS(=O)(=O)C1 (stereo not drawn)	TDP1 cell noCPT 5.2µM, TDP1 cell CPT 3.3µM
Cc1ccccc1CNC(=O)c1ccc2c(c1)N(Cc1ccccc1)CCS2	TDP1 cell noCPT 21µM, TDP1 cell CPT inconclusive (no result: Gal4-VP16 FLuc, RORgamma inh)
CC(=O)Nc1ccc2nc(NC(=O)c3ccc([N+](=O)[O-])o3)sc2c1	TDP1 cell noCPT inconclusive, Gal4-VP16 FLuc 10µM, TDP1 cell CPT inconclusive, RORgamma inh inconclusive (no result: TDP1 inh)
CCOC(=O)C1=CC[C@@H](c2ccco2)N(S(=O)(=O)c2ccc(C)cc2)[C@H]1C(=O)OCC	TDP1 cell noCPT 18.4µM, TDP1 cell CPT inconclusive (no result: Gal4-VP16 FLuc, RORgamma inh)
CCCc1nc2ccccc2n1CC(O)COc1ccc(C(=O)OC)cc1 (stereo not drawn)	TDP1 cell noCPT 20.6µM, TDP1 cell CPT 11.6µM (no result: Gal4-VP16 FLuc, RORgamma inh)
CC(O)CNCCCCOc1ccc(OCc2ccccc2)cc1 (stereo not drawn)	TDP1 cell noCPT inconclusive, TDP1 cell CPT 23µM
C[C@@H]1C[C@@H]([C@@H](C)CC2CC(=O)NC(=O)C2)C(=O)[C@@H](C)C1	RORgamma inh 0.224µM (no result: TDP1 cell noCPT, TDP1 cell CPT)
COc1ccc(NC(=O)/C=N/O)cc1	none
O=C1CNC(=S)N1CCc1ccc(Cl)cc1	TDP1 cell noCPT 16µM
